Screens deposited in PubChem by National Center for Advancing Translational Sciences (NCATS).
SARS PLpro yeast: SARS-CoV PLP inhibition in yeast; S. cerevisiae expressing SARS-CoV PLpro, growth rescue; Potency, µM (series often up to 32.9 µM), most hits filed as activators; hit rate 0.19% among 330,000; AID 485353; calls by dose curve; note: nearly all actives have a fitted effect of over 55% in size
CHX counter: counter-screen hit for Shiga toxin inhibitors, cycloheximide; cell reporter, cycloheximide protein synthesis inhibition counterscreen; max response, %; hit rate 12% among 300,000; in the data active = max response mostly above about 13%, no sharp cut-off; inactive = mostly below about 14%; note: read at 38.3 µM for the half of the compounds with a filed dose
AMA1 RON2 block: disrupts binding of P. falciparum AMA1 to RON2. AID 720542. AlphaScreen AMA1-biotinylated RON2 peptide binding. hit rate 0.2% among 360,000. Potency, µM (series often up to 58.2 µM), actives largely listed as inhibitors; note: nearly all actives have a fitted effect of over 45% in size
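AMA1 (3D7) with his tag at 25 nM final met compounds first, then biotinylated RON2 peptide at 25 nM; detection used donor plus acceptor beads, 10 µg/mL apiece, read by AlphaScreen after 30 min at room temperature.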
Pf growth 48h: inhibits P. falciparum growth in the first generation, 48 h; Potency, µM (titrated, usually from 28.7 µM), most hits filed as inhibitors; hit rate 5.9% among 310,000; P. falciparum luciferase growth in erythrocytes, 48 h; AID 504832
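First compound was added to culture medium, then infected red cells at 0.1% parasitemia and 2% hematocrit (final). After incubation at 37 C under 5% CO2, luciferase detection reagent was dispensed and light output recorded.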
Pf growth 96h: P. falciparum growth inhibition at 96 hours; P. falciparum luciferase reporter growth, 96 h; hit rate 6.9% among 320,000; Potency, µM (titrated, usually from 28.7 µM), most hits filed as inhibitors
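Readout is luminescence from an integrated firefly luciferase in P. falciparum. Red cells, 2% hematocrit and 0.05% parasitemia final, were cultured with compound through two parasite generations (96 hours) at 37 C, 5% CO2.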
Shiga toxin inh: blocks Shiga toxin action in Vero cells; inhibition, % at 38.7 µM; hit rate 9.2% among 290,000; Vero cells, Shiga toxin protein synthesis inhibition reporter; in the data active = inhibition mostly above about 28%, no sharp cut-off; inactive = mostly below about 43%
A number is an active result. This is a sample that favours compounds with a hit; in the whole collection about 19% have one here. Unless noted, calls come from the whole dose curve; as a rule, active = well fitted curve in the direction sought with a large enough effect; inconclusive = small, poorly fitted or top-dose-only effect, or another doubt; inactive = no such curve, though single readings can be large; an effect the other way counts as inactive or inconclusive.

How did O=C(Nc1ccc(N2CCOCC2)c([N+](=O)[O-])c1)c1ccco1 do in these assays?
SARS PLpro yeast: inactive; CHX counter: 20; AMA1 RON2 block: inactive; Pf growth 48h: inactive; Pf growth 96h: inactive; Shiga toxin inh: 70

How did COc1cc(/C=C/C(=O)N(C)CC(=O)Nc2ccccc2Br)cc2c1OCCO2 do in these assays?
SARS PLpro yeast: inactive; AMA1 RON2 block: inactive; Pf growth 48h: 8.3µM; Pf growth 96h: inconclusive

What do the screens show for `NC(=O)C1CCN(C(=O)CCSc2ccc(Cl)cc2)CC1`?
SARS PLpro yeast: inactive; CHX counter: inactive; AMA1 RON2 block: inactive; Pf growth 48h: inactive; Pf growth 96h: inactive; Shiga toxin inh: inactive

What do the screens show for `COc1ccc(Cc2nc3ccc(C(=O)N4C[C@@H](C)O[C@@H](C)C4)cc3o2)cc1OC`?
SARS PLpro yeast: inactive; CHX counter: 43.7; AMA1 RON2 block: inactive; Pf growth 48h: inconclusive; Pf growth 96h: inactive; Shiga toxin inh: 62.5

Results for Cc1cc(C)c(S(=O)(=O)c2cccc(Br)c2C)c(Cl)n1 ?
SARS PLpro yeast: inactive; CHX counter: inactive; AMA1 RON2 block: inactive; Pf growth 48h: inactive; Pf growth 96h: inactive; Shiga toxin inh: inactive

What do the screens show for `COc1ccc(C[C@H]2CN3C(=NC[C@H]3Cc3ccccc3)N2CCNC(=O)c2ccc(C)c(Br)c2)cc1`?
SARS PLpro yeast: inactive; CHX counter: inactive; AMA1 RON2 block: inactive; Pf growth 48h: 5.2µM; Pf growth 96h: 1.7µM; Shiga toxin inh: inactive

How did CC(C)OC(=O)CC1C(=O)NCCN1C(=S)NC(=O)c1cccs1 (stereo not drawn) do in these assays?
SARS PLpro yeast: inactive; CHX counter: inactive; AMA1 RON2 block: inactive; Pf growth 48h: inactive; Pf growth 96h: inactive; Shiga toxin inh: inactive

Results for COc1ccc(C2Nc3ccccc3NC3=C2C(=O)CC(C)(C)C3)cc1OC (stereo not drawn) ?
SARS PLpro yeast: inactive; CHX counter: inactive; AMA1 RON2 block: inactive; Pf growth 48h: inactive; Pf growth 96h: inactive; Shiga toxin inh: inactive

What do the screens show for `CS(=O)(=O)N1CCN(c2ccc(NC(=O)c3cc4ccccc4o3)cc2)CC1`?
SARS PLpro yeast: inactive; CHX counter: 19; AMA1 RON2 block: inactive; Pf growth 48h: inactive; Pf growth 96h: inactive; Shiga toxin inh: inactive

What do the screens show for `O=C1c2cccc([N+](=O)[O-])c2C(=O)N1CCO`?
SARS PLpro yeast: inactive; CHX counter: inactive; AMA1 RON2 block: inactive; Pf growth 48h: inactive; Pf growth 96h: inconclusive; Shiga toxin inh: inactive

How did O=C(O)c1ccc(CNC(=O)c2ccc3c(c2)OCCO3)cc1 do in these assays?
SARS PLpro yeast: inactive; CHX counter: inactive; AMA1 RON2 block: inactive; Pf growth 48h: inactive; Pf growth 96h: inconclusive; Shiga toxin inh: inactive

What do the screens show for `NS(=O)(=O)c1ccc(F)c(C(=O)O)c1`?
SARS PLpro yeast: inactive; CHX counter: inactive; AMA1 RON2 block: inactive; Pf growth 48h: inactive; Pf growth 96h: inactive; Shiga toxin inh: inactive

How did C/C(=N\Nc1ccc(C(=O)O)cc1)c1ccc(S(=O)(=O)NCc2ccco2)cc1 do in these assays?
SARS PLpro yeast: inactive; CHX counter: 45; AMA1 RON2 block: inactive; Pf growth 48h: inactive; Pf growth 96h: inactive; Shiga toxin inh: 77

What do the screens show for `CC1CC(C)(C)Nc2ccc(OC(=O)c3ccco3)cc21` (stereo not drawn)?
SARS PLpro yeast: inactive; CHX counter: 48.8; AMA1 RON2 block: inactive; Pf growth 48h: inconclusive; Pf growth 96h: inactive; Shiga toxin inh: 121.3

Results for C#Cc1ccc([C@@H]2C=C(C(=O)N3CCN(Cc4ccc5c(c4)OCO5)CC3)O[C@H](OCCCCO)C2)cc1 ?
SARS PLpro yeast: inactive; CHX counter: inactive; AMA1 RON2 block: inactive; Pf growth 48h: inconclusive; Pf growth 96h: 12µM; Shiga toxin inh: inactive

What do the screens show for `C[n+]1ccccc1/C=C/c1ccc2ncccc2c1`?
SARS PLpro yeast: inactive; CHX counter: 27; AMA1 RON2 block: inactive; Pf growth 48h: 1.2µM; Pf growth 96h: inconclusive; Shiga toxin inh: 40

Results for O=C(COc1ccc2ccccc2c1Br)Nc1ncn[nH]1 ?
SARS PLpro yeast: inactive; CHX counter: 32; AMA1 RON2 block: inactive; Pf growth 48h: inactive; Shiga toxin inh: 76

What do the screens show for `CC(=O)Nc1ccc2c(COC(=O)[C@H](C)N3C(=O)C4CCCCC4C3=O)cc(=O)oc2c1` (stereo partly drawn)?
SARS PLpro yeast: inactive; CHX counter: inactive; AMA1 RON2 block: inactive; Pf growth 48h: inactive; Pf growth 96h: inactive; Shiga toxin inh: inactive

Results for CN1C(=O)C(C)(C)c2cc(S(=O)(=O)N3CCC(C(=O)NCc4ccc(Cl)cc4)CC3)ccc21 ?
SARS PLpro yeast: inactive; CHX counter: inactive; AMA1 RON2 block: inactive; Pf growth 48h: inconclusive; Pf growth 96h: inconclusive; Shiga toxin inh: inactive

How did COc1ccnc(Nc2cccc(C)c2)c1C#N do in these assays?
SARS PLpro yeast: inactive; CHX counter: inactive; AMA1 RON2 block: inactive; Pf growth 48h: inactive; Pf growth 96h: inactive; Shiga toxin inh: inactive

Results for CCOC(=O)c1c(S(=O)(=O)NCC(=O)Nc2cccc(C)c2)c(C)n(C)c1C ?
SARS PLpro yeast: inactive; CHX counter: inactive; AMA1 RON2 block: inactive; Pf growth 48h: inactive; Pf growth 96h: 4.1µM; Shiga toxin inh: inactive

Results for CC(OC(=O)/C=C/c1ccccc1)C(=O)N1CCc2ccccc21 (stereo not drawn) ?
AMA1 RON2 block: inactive; Pf growth 48h: inactive; Pf growth 96h: inactive

How did O=C(C[n+]1cccc2ccccc21)c1ccc(Br)cc1 do in these assays?
SARS PLpro yeast: inactive; CHX counter: inactive; AMA1 RON2 block: inactive; Pf growth 48h: inconclusive; Pf growth 96h: inconclusive; Shiga toxin inh: inactive

What do the screens show for `CCCCn1c(=O)[nH]c(=O)c2c1nc(-c1ccc(OC)c(Br)c1)n2CC(C)C`?
SARS PLpro yeast: inactive; CHX counter: inactive; AMA1 RON2 block: inactive; Pf growth 48h: inconclusive; Pf growth 96h: 2.1µM; Shiga toxin inh: inactive

What do the screens show for `CCOC(=O)N1CCC(NC(=O)c2oc3c(c2C)-c2[nH]ncc2CC3)CC1`?
SARS PLpro yeast: inactive; CHX counter: inactive; AMA1 RON2 block: inactive; Pf growth 96h: 8.3µM; Shiga toxin inh: inactive

What do the screens show for `COc1ccc(OC)c(C2=NOC(C(=O)Nc3ccccc3SC)C2)c1` (stereo not drawn)?
SARS PLpro yeast: inactive; CHX counter: inactive; AMA1 RON2 block: inactive; Pf growth 96h: inconclusive; Shiga toxin inh: inactive

What do the screens show for `NC(=O)c1cc(N=Nc2c(N)[nH]n(-c3c(Cl)cc(Cl)cc3Cl)c2=O)ccc1Cl`?
SARS PLpro yeast: inactive; CHX counter: inactive; AMA1 RON2 block: inactive; Pf growth 48h: inactive; Pf growth 96h: inactive; Shiga toxin inh: inactive

How did CCOC(=O)CSc1nc(C)cc(C)c1C#N do in these assays?
SARS PLpro yeast: inactive; CHX counter: inactive; AMA1 RON2 block: inactive; Pf growth 48h: inactive; Shiga toxin inh: inactive

Results for O=C(Nc1ccccc1)c1ccsc1 ?
SARS PLpro yeast: inactive; CHX counter: 27.0; AMA1 RON2 block: inactive; Pf growth 48h: inactive; Pf growth 96h: inactive; Shiga toxin inh: inactive

What do the screens show for `Clc1ccc2c(c1)-c1nnc(Br)n1-c1ccccc1S2`?
SARS PLpro yeast: inactive; CHX counter: inactive; AMA1 RON2 block: inactive; Pf growth 48h: 10.4µM; Pf growth 96h: inconclusive; Shiga toxin inh: inactive
